PubChem BioAssay (NCI)
This is part of a sample that, as a whole, favours compounds with a hit. Of some 83,000 tested, about 20% had one in any assay.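 Step 1: grow cells in 96-well plates. Step 2: add test compound at a single concentration. Step 3: incubate 48 h. Step 4: record percent growth.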 A number with no mark means an inactive call. The calls were made as follows: active = growth percent below 10; inactive = the rest.

tested on: SK-MEL-5 melanoma; test: NCI-60 one-dose screen, 48 h (100 = growth as untreated, 0 = no growth, -100 = all killed); conditions: 10 µM unless noted

SMILES	growth [%]
O=C1C(Cl)=C(NCCCN2CCOCC2)C(=O)c2ccccc21	67.5
COc1cccc(OC)c1OC(=O)c1ccccc1	96
Oc1ccc2ccccc2c1C1NN=C(c2ccccc2)S1 (stereo not given)	11.6
CCCCC/C=C\C/C=C/CCCCCCCCNC(=O)Nc1ccc([N+](=O)[O-])cc1	103
CCN1CCN(C(=S)SCC(=O)Nc2nc3ccc(OC)cc3s2)CC1	94.6
NC(=S)N/N=C1\c2ccccc2-c2c(F)c(F)c(F)c(F)c21	102
CCC12CCC3c4ccc(O)cc4CCC3C1CC(O)C2O (stereo not given)	63.4
O=C1NC(=O)C(CSc2ccccc2)(c2ccccc2)N1 (stereo not given)	92.6
C=C(C)COC(=O)c1ccccc1C(=O)OCC1(C)CO1 (stereo not given)	105
CC(=O)OC[C@H](O)[C@@]1(O)CC[C@H]2[C@@H]3CCC4=CC(=O)CC[C@]4(C)[C@H]3[C@@H](O)C[C@@]21C	101
CC(=O)Nc1ccc(S(=O)(=O)N/N=C\c2ccc(Cl)c(Cl)c2)cc1	104
COc1ccc(/C=C(\C#N)c2ccc(OC)cc2)cc1	32
CC(=O)c1cc(C)c(OC(=O)c2ccccc2)c(C)c1	88.9
Oc1ccccc1/C=N/Nc1nc2ccccc2s1	48.8
COc1cccc(OC(=O)c2ccccc2)c1OC(=O)c1ccccc1	56.9
N#CCCN1CCN(CCC#N)C1=S	110
COC(=O)/C=C1/CCC2C3CCC4=CC(=O)C(Br)CC4(C)C3C(=O)CC12C (stereo not given)	57.4

tested on: UACC-62 melanoma; test: as above; conditions: 10 µM unless noted

SMILES	growth [%]
O=C1C(Cl)=C(NCCCN2CCOCC2)C(=O)c2ccccc21	94.8
COc1cccc(OC)c1OC(=O)c1ccccc1	97.1
CCCCC/C=C\C/C=C/CCCCCCCCNC(=O)Nc1ccc([N+](=O)[O-])cc1	68.4
Clc1ccc(Nc2ccnc(N3CCN(c4ccnc5cc(Cl)ccc45)CC3)n2)cc1	31.3
Cc1ccc(S(=O)(=O)N(c2ccc(Cl)cc2)c2ccc(Br)cc2C(=O)O)cc1	105
Cn1c2ccccc2c2nn(Cc3ccccc3)c(=O)nc21	108
Cn1c2ccccc2c2nn(C(=O)c3ccccc3)c(=O)nc21	105
COc1ccc(OC2=C(C#N)C(=N)N3c4ccccc4Sc4ccccc4C3N2)cc1 (stereo not given)	69.6
NC(=S)N/N=C1\c2ccccc2-c2c(F)c(F)c(F)c(F)c21	93.4
NC(=O)c1cc(I)ccc1NC(=O)COc1ccc(Cl)cc1Cl	83.1
CCC12CCC3c4ccc(O)cc4CCC3C1CC(O)C2O (stereo not given)	67.6
O=C1NC(=O)C(CSc2ccccc2)(c2ccccc2)N1 (stereo not given)	101
C=C(C)COC(=O)c1ccccc1C(=O)OCC1(C)CO1 (stereo not given)	92.8
COc1ccc(NC(=O)COc2ccccc2)c(C(N)=O)c1	43
O=c1nc(NO)[nH]c(=O)n1Cc1ccc(F)cc1	108
NC(=O)c1cc(I)ccc1NC(=O)COc1ccccc1	46
O=C(Nc1ccccc1O)c1ccc(NS(=O)(=O)c2cccc3cccnc23)cc1	23.1
CC(=O)OC[C@H](O)[C@@]1(O)CC[C@H]2[C@@H]3CCC4=CC(=O)CC[C@]4(C)[C@H]3[C@@H](O)C[C@@]21C	104
COc1cc(NC(=O)COc2ccccc2)c(C(N)=O)cc1OC	51.9
COc1ccc(Nc2[nH]n(C3=Nc4ccccc4Sc4ccccc43)c(=O)c2C#N)cc1	32.8
COc1c(Cl)ccc2c(-c3nc4cc(Cl)c(F)cc4s3)cc(=O)oc12	91.7
Cn1c2ccc(Cl)cc2c2nn(C(=O)c3ccccc3)c(=O)nc21	107
CC(=O)Nc1ccc(S(=O)(=O)N/N=C\c2ccc(Cl)c(Cl)c2)cc1	99.2
COc1ccc(/C=C(\C#N)c2ccc(OC)cc2)cc1	54.5
CCCCNNC(=O)c1ccc(Br)cc1	40.9
CC(=O)c1cc(C)c(OC(=O)c2ccccc2)c(C)c1	90.7
Clc1nc(-c2ccccn2)nc2sc3c(c12)CCCCCC3	96
Cc1ccc(C(=O)Nc2ccccc2N)cc1	52.1
